Assay outcomes as filed in PubChem.
The sample as a whole holds a higher share of hits than the screen did.
ERG Ets-DNA blk – ERG Ets/DNA interaction inhibition. P11308. fluorescence polarization, His-ERG Ets domain / labelled DNA. Potency, µM (top dose mostly 76.9 µM), most hits filed as inhibitors. 0.028% of 370,000 active. AID 624246; active means well fitted inhibition curve with a large enough effect in the polarisation, with a control signal flat; inconclusive means small, poorly fitted or top-dose-only effect, or effect the other way, or a change in a side signal; inactive means no such curve, though single readings can be large or run the other way; the % refers to the polarisation;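 further: polarization taken with two DNA probes labelled with fluorescein and Texas red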
Target sequence (P11308 whole entry, looked up, the tested form may be a part): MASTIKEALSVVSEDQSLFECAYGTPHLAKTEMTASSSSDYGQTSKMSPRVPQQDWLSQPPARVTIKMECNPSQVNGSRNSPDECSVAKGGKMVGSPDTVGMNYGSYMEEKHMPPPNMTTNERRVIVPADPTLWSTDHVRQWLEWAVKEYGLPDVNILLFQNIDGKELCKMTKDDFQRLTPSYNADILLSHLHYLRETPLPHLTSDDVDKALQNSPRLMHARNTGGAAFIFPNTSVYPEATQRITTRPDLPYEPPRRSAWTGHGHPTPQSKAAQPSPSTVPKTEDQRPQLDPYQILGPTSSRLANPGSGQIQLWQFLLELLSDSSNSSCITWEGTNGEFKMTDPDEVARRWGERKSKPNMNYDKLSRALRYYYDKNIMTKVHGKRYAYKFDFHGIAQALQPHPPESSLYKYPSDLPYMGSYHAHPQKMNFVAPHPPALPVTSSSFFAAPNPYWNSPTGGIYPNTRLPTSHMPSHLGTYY
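His-tagged ERG Ets domain (1 uM in the protein solution; 300mM KCl, 50mM Tris-HCl, 1mM EDTA, 1mM DTT, pH 7.5) received compound, then a probe mix of 5 nM fluorescein-DNA and 100nM Texas-615-DNA. Fluorescence polarization was read for both dyes.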
Gal4-VP16 FLuc – counter-screen for ROR gamma inhibitors: Gal4-VP16 reporter. 3.5% of 310,000 active. Drosophila S2 Gal4-VP16 UAS-luciferase, luminescence, 20 h. AID 2546. Potency, µM (highest dose often 53.6 µM), usual class: inhibitors;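 further: Gal4-VP16 expression switched on by copper sulfate through the metallothionein promoter; nearly all actives have a fitted effect of over 50% in size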
Giardia killer – kills Giardia lamblia; Giardia lamblia trophozoite viability; activity change, % at 7.66 µM, hits read low; 0.15% of 340,000 active; in the data active means activity change below about -80%; inconclusive means between about -30% and that limit;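 further: parasites exposed to compound for two days anaerobically before the ATP read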
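Media and compound were dispensed first, then trophozoites at 100 cells/well; plates sat 48 hrs at 37 deg C without oxygen before ATP luminescence reagent was added and read after 15-30 min at room temperature.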
a7 integrin act – activates integrin-mediated alleviation for muscular dystrophy. 0.064% of 350,000 active. Potency, µM (top dose mostly 38.3 µM), most hits filed as activators. alpha7betagal myoblasts, beta-gal FDG fluorescence, 48 h; further: nearly all actives have a fitted effect of over 60% in size
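alpha7betagal+/- myoblasts (passage 13, 250/well) treated 48 h at 37C with compounds at 1:260 dilution of DMSO stock. Lysed, then beta-galactosidase activity read as FDG fluorescence (ex 480/em 540) after 30 min, with pre-read for autofluorescence.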
RORg inh – blocks mouse ROR gamma transcriptional activity; AID 2551; 5.4% of 310,000 active; P51450; Potency, µM (doses to about 53.6 µM), most hits filed as inhibitors; Drosophila S2 Gal4-RORgamma UAS-luciferase reporter, 20 h; further: nearly all actives have a fitted effect of over 60% in size
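A Gal4/UAS one-hybrid system in insect cells: metallothionein-promoter Gal4–ROR gamma fusion plus Photinus luciferase reporter. Copper sulfate 700 uM final, 20 hr ambient incubation, luminescent detection after 10 min with reagent.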
Numbers stand for hits; 0 = inactive; ? = inconclusive; - = no result shown; [ ] = another dose, or the depositor's remark. Unless noted, the call rests on the fitted dose curve; in most records, active means well fitted curve in the direction sought with a large enough effect; inconclusive means small, poorly fitted or top-dose-only effect, or another doubt; inactive means no such curve, though single readings can be large; an effect the other way counts as inactive or inconclusive.

SMILES	ERG Ets-DNA blk	Gal4-VP16 FLuc	Giardia killer	a7 integrin act	RORg inh
Cc1cc(C(F)(F)F)nn1CC(=O)NNC(=S)Nc1ccc(F)cc1	0	0	0	0	0
Cc1csc(C(=O)NN)c1N(C)C	0	?	0	?	0.56µM
CC/C=C/C#N	-	0	-	-	0
Cc1c(C(C)C)c(=O)n(-c2ccccc2)n1C	-	0	-	-	0[10 µM]
COc1ccc2oc(=O)c(C(=O)NCCc3c(C)[nH]c4ccc(Br)cc34)cc2c1	0	-	-	-	-
CCc1ccc(NC(=O)C(C)OC(=O)Cn2[nH]c(=O)c3ccccc3c2=O)cc1 (centres undefined)	-	-	-	0	-
O=C(c1c(Cl)cccc1Cl)N1CCN(c2ncccn2)CC1	0	0	0	?	0
COc1ccc(C(=O)COC(=O)c2cnc(C)cn2)cc1OC	0	-	0	0	-
Cc1ccc(C(=O)NCCn2c(C)cc3ccccc32)cc1C	0	-	-	-	-
CCOc1ccc(CNC(=O)C2CCN(S(=O)(=O)c3cn(C)cn3)CC2)cc1OC	0	-	-	-	-
CC[C@H](C)[C@H](NC(=O)[C@H](Cc1ccc(O)cc1)NC(=O)[C@H](Cc1cnc[nH]1)NC(=O)[C@H](CCCNC(=N)N)NC(=O)[C@H](CC(C)C)NC(=O)[C@H](C)NC(=O)[C@@H](N)CO)C(=O)N[C@@H](CC(N)=O)C(=O)N[C@@H](CC(C)C)C(=O)N[C@H](C(=O)N[C@H](C(=O)N[C@@H](CCCNC(=N)N)C(=O)N[C@@H](CCC(N)=O)C(=O)N[C@@H](CCCNC(=N)N)C(=O)N[C@@H](Cc1ccc(O)cc1)C(N)=O)[C@@H](C)O)[C@@H](C)CC	-	0	-	-	0
CC(C)CC(=O)NC(=S)N(Cc1ccccc1)Cc1ccccc1	0	6.3µM	0	0	3.2µM
CCCc1ccc(O)c(N=Cc2cc(Br)cc(OCC)c2O)c1	0	13µM	0	0	7.1µM
C[C@H]1/C=C\CC(=O)NCc2cccc(c2)CNC(=O)N[C@H]1c1ccccc1	-	0	-	-	0
Cc1cc(=O)n2nc(N(C)CC(=O)NCc3cccc(Br)c3)sc2n1	0	-	-	-	-
Cc1cccc(N=Nc2ccc(O)c3ncccc23)c1	0	0.0355µM	0	0	0.112µM
COC(=O)c1cc(OC)c(OC)cc1NC(=S)N1CCN(c2ccccn2)CC1	0	0	0	0	11.2µM
CCc1ccc(S(=O)(=O)/N=C2\C=C(Nc3ccc(C(=O)O)cc3)C(=O)c3ccccc32)cc1	0	?	0	0	11µM
O=C1C(=C2SCCCS2)CC/C1=C\c1ccc(F)cc1	0	3.5µM	?	0	4.5µM
CCCCC(=O)N(C)C	-	0	-	-	0
COc1cccc(-c2nnc(NC(=O)c3ccc(Cl)s3)o2)c1	0	0.22µM	0	0	0.25µM
CN(C)S(=O)(=O)c1ccc(C(=O)NCCN2C(=O)S/C(=C\c3cccnc3)C2=O)cc1	0	0	0	0	0
O=C(Nc1nc2c(cc3c4c(cccc42)CC3)s1)c1ccccc1Cl	0	0	0	0	5µM
N#C/C(=C\Nc1ccc2c(c1)OCCO2)c1nc2ccccc2[nH]1	0	5.01µM	0	0	3.16µM
COc1ccc(C(C)=O)cc1CSc1nnc(-c2ccccc2O)n1-c1ccccc1	0	0	0	0	2.82µM
SMILES	ERG Ets-DNA blk	Gal4-VP16 FLuc	Giardia killer	a7 integrin act	RORg inh
O=C(NCc1ccco1)/C(=C/c1ccccc1F)NC(=O)c1ccccc1	0	0	0	0	0
Cc1ccc(/C=N/n2c(COc3ccccc3)n[nH]c2=S)cc1	0	?	0	0	3.2µM
Cc1ccc(NC(=S)Nc2ccc3nc(-c4ccccn4)c(-c4ccccn4)nc3c2)cc1C	0	?	0	0	14µM
CCCOc1ccc(-c2c(C(=O)N/N=C/c3ccc(C)o3)nnn2-c2nonc2N)cc1	0	5.62µM	0	0	3.55µM
COc1ccc(C(CNc2ccc(C(F)(F)F)cn2)N(C)C)cc1OC (centres undefined)	0	0	0	0	0
O=C(Oc1ccccc1)c1cccc2cccnc12	-	4µM	0	0	2.5µM
COC(=O)c1cccnc1NC(=S)NC1CCCCC1	0	1.3µM	0	0	0.63µM
CCCC(=O)N/C(N)=N/c1nc2ccccc2o1	0	0	0	0	10µM
CCC(C)N(C(=O)Cn1c(=O)cnc2ccccc21)C1CCS(=O)(=O)C1 (centres undefined)	0	-	0	0	-
Cc1ccc(C)c(-n2c(-c3csc(C)c3)n[nH]c2=S)c1	0	5.6µM	0	0	3.2µM
COc1cc(NC(=O)c2cc3ccccc3cc2OC)ccc1NC(=O)c1cccs1	0	0	0	0	0
CCCCn1c(NCCO)nc2ccccc21	0	0	0	0	0
CNC(=S)NNC(=O)CCn1nc(C)c(Br)c1C	0	3.98µM	0	0[7.66 µM]	0.631µM
COc1ccc2ccccc2c1C1NC(=O)NC(C)=C1[N+](=O)[O-] (centres undefined)	0	11µM	0	0	0
N#CCCn1c(=O)c(-c2ccccc2)nc2cnc(N3CCOCC3)nc21	-	0	-	-	0
CC(C)(C)OC(=O)NCc1ccc(CNC(=O)c2[nH]cnc2C(=O)N[C@@H](Cc2ccccc2)C(=O)OCc2ccccc2)cc1	0	?	0	0	11µM
O=C(Nn1cnnc1)c1cc(-c2ccccn2)nc2ccccc12	0	0	0	0	0
NCCCCCCCCCCNCCCN	-	0	-	-	0
COc1ccc(CCNC(=O)C/C(C)=N/NC(=O)c2ccc(Cl)cc2Cl)cc1OC	0	0	0	0	0
COC(=O)C1=C2N(Cc3ccccc3)C(C)=C(C(=O)OC)C(c3ccccc3)N2C(=O)[C@](O)(C(=O)OC)C1 (some centres undefined)	-	0[10 µM]	-	-	0[10 µM]
CCc1nnc(NC(=O)c2ccc(OC)cc2)s1	0	0[10 µM]	0	0	7.94µM
N#C/C(=C/c1ccc(N2CCCCC2)o1)c1cccc(F)c1	0	10µM	0	0	7.1µM
CC(/C=C/c1ccc2c(c1)OCO2)=N/NC(=O)c1cccnc1	0	6.31µM	0	0	3.55µM
O=C(NC(=O)c1ccccc1O)c1ccc(C(F)(F)F)cc1	0	8.9µM	0	0	?
O=C(NC1CCCCC1)C(Cc1ccccc1)NS(=O)(=O)c1cccs1 (centres undefined)	-	0	0	0	0
SMILES	ERG Ets-DNA blk	Gal4-VP16 FLuc	Giardia killer	a7 integrin act	RORg inh
CCN1C(=O)N[C@@H](c2cccs2)C(C(=O)OC)=C1C	0	-	0	0	-
Cc1ccc(-n2nc(C)c3c(C)cc(=O)n(CC(=O)NCc4ccc(OC(C)C)cc4)c32)cc1	0	-	-	-	-
Cc1cn2c(=O)cc(COC(=O)c3cccc(NC(=O)c4ccccc4C)c3)nc2s1	0	-	-	-	-
Cc1ccc(NC(=O)Nn2cnnc2)cc1Cl	0	0	0	?	0
O=C(CCCCl)NC(=S)Nc1ccc(CN2CCOCC2)cc1	0	0	0	0	0
COc1ccc(C(=O)/C=C/C(=O)N(CC(=O)NC2CCCCC2)CC2CCCO2)c(O)c1 (centres undefined)	0	3.2µM	0	0	6.3µM
O=C(Nc1ccccc1C(=O)N/N=C/c1ccco1)c1ccc(Cl)cc1	0	4µM	0	0	2.8µM
O=C(NCc1cccnc1)NC1(C(F)(F)F)Oc2ccccc2O1	0	?	0	0	10µM
